The supplement of paper PMC11732987, “Enantioselective OTUD7B fragment discovery through chemoproteomics screening and high-throughput optimisation” (Communications Chemistry, 2025)

Tests used:
Experiment in all cases: log2 ratio of Biotin-Ahx-Ub-VS probe labelling (fragment/DMSO); higher = less target engagement (more negative = stronger competition), active = hit call of the paper (q ≤ 0.05, log2 ratio ≤ -1)
Details in all cases: compound concentration: 200 uM; treatment time: 3 h
USP42 = target: T1, USP42 (UniProt Q9H9J4)
T1 sequence (whole entry): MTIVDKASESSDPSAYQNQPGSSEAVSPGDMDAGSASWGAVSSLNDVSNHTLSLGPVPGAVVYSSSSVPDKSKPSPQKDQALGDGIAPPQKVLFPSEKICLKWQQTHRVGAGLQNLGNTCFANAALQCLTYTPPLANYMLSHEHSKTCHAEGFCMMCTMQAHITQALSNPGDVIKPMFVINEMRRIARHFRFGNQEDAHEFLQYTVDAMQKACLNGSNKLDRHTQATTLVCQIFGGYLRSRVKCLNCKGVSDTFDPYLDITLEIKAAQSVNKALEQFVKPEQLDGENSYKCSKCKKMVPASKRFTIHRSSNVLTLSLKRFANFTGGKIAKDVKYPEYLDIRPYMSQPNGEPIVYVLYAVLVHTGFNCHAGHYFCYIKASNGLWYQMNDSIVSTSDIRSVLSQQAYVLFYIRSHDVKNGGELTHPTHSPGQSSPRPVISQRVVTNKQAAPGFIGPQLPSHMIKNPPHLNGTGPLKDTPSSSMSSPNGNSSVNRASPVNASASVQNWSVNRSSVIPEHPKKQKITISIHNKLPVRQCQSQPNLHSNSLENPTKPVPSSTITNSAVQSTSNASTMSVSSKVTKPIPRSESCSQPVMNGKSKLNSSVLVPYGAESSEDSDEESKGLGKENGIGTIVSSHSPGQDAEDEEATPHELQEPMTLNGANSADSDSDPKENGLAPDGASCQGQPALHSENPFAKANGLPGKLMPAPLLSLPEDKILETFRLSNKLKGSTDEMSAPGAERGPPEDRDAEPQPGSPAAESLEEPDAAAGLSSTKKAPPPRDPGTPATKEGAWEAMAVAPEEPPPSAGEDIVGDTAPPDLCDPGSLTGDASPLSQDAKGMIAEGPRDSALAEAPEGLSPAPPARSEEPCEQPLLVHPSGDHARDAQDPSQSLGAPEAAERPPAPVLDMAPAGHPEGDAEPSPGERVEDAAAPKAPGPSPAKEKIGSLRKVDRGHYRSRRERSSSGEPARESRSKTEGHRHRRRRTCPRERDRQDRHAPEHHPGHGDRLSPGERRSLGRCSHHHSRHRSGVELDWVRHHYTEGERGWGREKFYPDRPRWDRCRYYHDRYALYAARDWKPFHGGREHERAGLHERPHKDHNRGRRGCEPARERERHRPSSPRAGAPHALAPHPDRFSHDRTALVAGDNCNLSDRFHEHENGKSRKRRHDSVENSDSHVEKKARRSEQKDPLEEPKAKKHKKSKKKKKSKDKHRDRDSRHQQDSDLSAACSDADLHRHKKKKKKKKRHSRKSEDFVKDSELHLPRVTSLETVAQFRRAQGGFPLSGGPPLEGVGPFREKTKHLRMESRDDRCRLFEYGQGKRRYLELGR
Outline: (§1)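 Lysate from HEK293T cells, 495 µg per sample in Tris/CHAPS/IGEPAL buffer with protease inhibitors, was treated for 3 h in triplicate with fragment at 200 µM or vehicle. Biotin-Ahx-Ub-VS was next added at 0.5 µM final for 1 h. The labelled DUBs were enriched with NeutrAvidin, digested with LysC and trypsin, and run by diaPASEF LC-MS/MS, with values given as average log2 fragment/vehicle ratios by unpaired t-test on global-median-normalised Spectronaut quantities of proteins with ≥2 unique peptides.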

USP46 = USP46 (UniProt P62068)
Sequence of USP46 (P62068 whole entry): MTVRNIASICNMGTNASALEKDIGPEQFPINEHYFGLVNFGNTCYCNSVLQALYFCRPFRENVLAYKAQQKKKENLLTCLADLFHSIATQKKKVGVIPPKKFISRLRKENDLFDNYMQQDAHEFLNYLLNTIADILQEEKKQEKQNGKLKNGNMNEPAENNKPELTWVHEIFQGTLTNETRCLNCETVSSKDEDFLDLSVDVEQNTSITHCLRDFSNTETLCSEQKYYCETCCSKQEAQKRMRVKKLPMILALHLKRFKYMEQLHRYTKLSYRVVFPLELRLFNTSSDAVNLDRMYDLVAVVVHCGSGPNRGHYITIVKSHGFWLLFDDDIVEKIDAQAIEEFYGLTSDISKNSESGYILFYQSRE
Outline: as §1

USP47 = target: T2, USP47 (UniProt Q96K76)
T2 sequence (whole entry): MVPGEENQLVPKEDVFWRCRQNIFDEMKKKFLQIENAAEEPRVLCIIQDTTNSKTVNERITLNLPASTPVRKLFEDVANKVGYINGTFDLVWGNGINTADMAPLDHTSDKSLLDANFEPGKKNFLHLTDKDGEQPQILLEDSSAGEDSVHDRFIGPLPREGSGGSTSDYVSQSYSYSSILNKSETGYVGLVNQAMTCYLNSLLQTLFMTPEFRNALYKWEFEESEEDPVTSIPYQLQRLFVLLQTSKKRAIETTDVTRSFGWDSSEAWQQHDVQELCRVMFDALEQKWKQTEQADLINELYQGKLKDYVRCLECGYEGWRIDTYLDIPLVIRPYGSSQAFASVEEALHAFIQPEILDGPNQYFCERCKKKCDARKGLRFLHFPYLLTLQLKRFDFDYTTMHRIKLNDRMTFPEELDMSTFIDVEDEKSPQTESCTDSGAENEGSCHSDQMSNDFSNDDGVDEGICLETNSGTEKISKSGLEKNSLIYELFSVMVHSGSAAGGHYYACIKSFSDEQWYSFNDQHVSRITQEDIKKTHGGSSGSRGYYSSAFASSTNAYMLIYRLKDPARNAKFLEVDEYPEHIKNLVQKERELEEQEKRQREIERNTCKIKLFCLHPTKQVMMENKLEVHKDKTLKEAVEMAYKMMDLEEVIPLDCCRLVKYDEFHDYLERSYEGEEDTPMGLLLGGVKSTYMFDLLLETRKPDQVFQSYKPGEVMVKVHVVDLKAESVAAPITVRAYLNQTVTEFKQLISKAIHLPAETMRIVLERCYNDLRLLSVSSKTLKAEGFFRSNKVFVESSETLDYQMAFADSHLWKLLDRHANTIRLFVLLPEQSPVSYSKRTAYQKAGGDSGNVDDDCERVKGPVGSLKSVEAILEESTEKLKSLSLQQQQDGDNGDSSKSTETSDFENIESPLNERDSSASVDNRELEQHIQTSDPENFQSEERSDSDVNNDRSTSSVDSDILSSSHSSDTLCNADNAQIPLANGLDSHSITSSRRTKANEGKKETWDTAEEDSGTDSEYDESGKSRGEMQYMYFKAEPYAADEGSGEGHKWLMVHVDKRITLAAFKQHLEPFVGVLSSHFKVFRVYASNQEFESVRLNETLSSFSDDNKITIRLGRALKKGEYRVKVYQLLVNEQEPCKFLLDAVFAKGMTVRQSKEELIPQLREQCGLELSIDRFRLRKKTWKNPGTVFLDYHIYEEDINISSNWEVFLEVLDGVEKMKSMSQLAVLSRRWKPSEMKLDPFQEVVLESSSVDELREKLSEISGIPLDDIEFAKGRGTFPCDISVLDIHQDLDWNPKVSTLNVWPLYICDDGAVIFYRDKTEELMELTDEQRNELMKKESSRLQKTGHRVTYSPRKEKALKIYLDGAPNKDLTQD
Outline: as §1

USP48 = target: T3, USP48 (UniProt Q86UV5)
T3 sequence (whole entry): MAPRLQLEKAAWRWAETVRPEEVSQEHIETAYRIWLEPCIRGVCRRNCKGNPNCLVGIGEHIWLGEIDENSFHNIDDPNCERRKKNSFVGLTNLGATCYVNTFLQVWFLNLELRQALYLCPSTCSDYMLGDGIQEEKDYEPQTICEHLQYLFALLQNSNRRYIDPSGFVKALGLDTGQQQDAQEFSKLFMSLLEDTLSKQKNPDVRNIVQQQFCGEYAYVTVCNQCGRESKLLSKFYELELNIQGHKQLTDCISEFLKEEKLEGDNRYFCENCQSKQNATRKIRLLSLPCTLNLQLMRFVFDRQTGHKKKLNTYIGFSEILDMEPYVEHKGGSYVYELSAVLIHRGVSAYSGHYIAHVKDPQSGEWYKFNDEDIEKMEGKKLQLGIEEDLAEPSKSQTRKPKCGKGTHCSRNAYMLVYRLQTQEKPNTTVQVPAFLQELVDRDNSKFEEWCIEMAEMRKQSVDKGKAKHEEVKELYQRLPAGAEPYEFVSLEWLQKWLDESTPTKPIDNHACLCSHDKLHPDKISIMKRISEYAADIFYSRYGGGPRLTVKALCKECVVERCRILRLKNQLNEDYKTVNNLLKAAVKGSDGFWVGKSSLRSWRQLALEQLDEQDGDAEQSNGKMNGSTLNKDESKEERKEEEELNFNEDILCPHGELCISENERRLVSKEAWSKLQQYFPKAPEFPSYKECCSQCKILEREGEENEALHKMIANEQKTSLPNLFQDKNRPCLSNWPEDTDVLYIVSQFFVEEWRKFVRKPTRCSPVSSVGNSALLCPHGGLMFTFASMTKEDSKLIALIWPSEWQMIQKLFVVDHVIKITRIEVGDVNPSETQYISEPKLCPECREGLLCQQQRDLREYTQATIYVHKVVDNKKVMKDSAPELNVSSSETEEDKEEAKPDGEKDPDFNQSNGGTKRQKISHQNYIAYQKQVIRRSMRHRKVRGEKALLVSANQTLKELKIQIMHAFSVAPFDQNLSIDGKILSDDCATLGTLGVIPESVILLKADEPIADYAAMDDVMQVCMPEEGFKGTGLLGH
Outline: as §1

USP5 = target: T4, USP5 (UniProt P45974)
T4 sequence (whole entry): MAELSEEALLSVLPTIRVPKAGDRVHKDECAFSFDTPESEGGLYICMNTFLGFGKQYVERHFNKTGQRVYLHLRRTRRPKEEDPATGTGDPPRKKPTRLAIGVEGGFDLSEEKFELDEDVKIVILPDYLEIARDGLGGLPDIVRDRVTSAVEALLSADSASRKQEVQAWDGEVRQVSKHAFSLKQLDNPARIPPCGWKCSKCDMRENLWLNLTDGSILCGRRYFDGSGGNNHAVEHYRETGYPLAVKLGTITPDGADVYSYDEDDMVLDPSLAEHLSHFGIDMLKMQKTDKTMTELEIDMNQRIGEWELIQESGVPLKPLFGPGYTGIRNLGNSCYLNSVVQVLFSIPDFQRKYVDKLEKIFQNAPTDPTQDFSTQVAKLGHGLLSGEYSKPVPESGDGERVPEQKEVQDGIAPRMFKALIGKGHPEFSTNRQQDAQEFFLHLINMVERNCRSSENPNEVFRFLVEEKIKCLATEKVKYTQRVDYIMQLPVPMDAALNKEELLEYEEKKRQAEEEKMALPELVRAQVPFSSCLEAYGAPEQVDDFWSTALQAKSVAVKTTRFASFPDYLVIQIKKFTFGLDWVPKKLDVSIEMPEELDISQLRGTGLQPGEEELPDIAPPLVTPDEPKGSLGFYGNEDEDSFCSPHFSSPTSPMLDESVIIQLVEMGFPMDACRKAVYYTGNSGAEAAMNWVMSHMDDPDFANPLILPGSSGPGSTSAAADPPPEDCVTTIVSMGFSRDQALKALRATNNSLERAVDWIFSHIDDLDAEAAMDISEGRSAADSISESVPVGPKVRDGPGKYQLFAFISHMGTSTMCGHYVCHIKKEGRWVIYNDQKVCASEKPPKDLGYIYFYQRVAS
Outline: as §1

USP54 = USP54 (UniProt Q70EL1)
Sequence of USP54 (Q70EL1 whole entry): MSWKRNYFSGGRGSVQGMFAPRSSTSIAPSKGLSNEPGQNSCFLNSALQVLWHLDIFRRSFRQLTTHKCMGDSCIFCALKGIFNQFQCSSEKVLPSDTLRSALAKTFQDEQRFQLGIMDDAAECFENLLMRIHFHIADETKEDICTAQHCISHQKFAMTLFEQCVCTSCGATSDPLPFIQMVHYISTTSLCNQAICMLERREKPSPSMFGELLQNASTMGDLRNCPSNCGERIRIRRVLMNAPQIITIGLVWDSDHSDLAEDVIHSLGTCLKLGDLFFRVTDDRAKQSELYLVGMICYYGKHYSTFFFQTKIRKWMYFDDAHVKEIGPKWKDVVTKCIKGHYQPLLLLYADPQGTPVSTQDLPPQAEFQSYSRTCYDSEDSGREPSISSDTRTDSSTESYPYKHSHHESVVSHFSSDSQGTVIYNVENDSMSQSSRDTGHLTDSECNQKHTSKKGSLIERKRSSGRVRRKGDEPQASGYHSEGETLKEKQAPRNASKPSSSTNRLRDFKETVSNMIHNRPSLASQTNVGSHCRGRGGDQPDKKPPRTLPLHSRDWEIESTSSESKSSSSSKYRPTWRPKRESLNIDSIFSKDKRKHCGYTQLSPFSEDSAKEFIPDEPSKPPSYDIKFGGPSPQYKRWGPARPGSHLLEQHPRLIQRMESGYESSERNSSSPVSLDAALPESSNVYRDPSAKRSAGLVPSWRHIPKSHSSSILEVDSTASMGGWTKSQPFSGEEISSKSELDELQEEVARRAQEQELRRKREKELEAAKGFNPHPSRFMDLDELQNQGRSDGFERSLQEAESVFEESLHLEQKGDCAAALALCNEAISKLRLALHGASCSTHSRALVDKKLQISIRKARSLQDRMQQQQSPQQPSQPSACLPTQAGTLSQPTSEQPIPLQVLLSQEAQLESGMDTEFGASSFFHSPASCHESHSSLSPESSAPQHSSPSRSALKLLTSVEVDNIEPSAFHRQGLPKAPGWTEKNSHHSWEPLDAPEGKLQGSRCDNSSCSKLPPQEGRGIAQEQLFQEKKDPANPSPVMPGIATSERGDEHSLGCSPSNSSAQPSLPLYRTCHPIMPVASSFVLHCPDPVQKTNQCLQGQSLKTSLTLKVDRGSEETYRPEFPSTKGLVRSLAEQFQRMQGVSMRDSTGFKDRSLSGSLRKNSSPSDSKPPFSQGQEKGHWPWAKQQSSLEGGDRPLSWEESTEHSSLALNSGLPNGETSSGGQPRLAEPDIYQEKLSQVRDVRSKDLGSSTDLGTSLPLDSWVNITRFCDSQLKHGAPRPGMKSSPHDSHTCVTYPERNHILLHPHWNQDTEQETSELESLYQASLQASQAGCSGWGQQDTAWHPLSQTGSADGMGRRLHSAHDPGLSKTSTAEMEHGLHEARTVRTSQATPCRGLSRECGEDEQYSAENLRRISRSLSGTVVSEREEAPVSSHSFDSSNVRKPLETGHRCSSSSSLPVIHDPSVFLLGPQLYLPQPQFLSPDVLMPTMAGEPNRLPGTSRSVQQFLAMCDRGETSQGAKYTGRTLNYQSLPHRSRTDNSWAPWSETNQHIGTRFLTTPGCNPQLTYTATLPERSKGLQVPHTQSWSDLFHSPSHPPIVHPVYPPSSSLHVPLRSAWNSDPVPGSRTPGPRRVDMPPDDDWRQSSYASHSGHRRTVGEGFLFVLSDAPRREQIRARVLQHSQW
Outline: as §1

USP7 = USP7 (UniProt Q93009)
Sequence of USP7 (Q93009 whole entry, looked up): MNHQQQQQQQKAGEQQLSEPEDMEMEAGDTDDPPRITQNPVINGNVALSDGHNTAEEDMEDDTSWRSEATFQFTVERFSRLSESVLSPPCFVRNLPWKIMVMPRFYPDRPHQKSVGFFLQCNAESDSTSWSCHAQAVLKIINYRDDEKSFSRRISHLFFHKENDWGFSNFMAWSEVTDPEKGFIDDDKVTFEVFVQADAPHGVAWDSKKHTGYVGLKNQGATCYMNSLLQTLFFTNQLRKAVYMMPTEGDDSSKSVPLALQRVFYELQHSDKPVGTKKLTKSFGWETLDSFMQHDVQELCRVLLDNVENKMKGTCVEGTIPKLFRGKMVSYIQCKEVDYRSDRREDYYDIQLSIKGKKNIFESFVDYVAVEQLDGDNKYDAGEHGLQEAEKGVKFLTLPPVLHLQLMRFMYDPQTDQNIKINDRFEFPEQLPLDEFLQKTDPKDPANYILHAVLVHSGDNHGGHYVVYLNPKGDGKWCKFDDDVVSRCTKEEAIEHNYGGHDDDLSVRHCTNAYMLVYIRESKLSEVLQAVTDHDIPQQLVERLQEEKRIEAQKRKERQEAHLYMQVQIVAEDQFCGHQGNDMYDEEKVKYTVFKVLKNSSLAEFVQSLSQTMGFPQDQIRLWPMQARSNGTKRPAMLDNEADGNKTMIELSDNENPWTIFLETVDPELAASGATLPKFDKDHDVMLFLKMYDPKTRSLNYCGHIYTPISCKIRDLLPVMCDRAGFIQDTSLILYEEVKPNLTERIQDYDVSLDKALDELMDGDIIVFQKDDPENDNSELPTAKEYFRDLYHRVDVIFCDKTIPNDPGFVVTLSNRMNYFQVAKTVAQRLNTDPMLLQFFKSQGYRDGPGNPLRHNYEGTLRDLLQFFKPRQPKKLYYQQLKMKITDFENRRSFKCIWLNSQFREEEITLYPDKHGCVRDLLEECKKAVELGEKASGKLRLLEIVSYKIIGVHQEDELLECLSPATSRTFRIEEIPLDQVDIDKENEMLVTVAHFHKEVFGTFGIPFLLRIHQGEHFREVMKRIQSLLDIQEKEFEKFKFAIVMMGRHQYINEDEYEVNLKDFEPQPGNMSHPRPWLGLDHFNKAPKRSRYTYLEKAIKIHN
Outline: as §1

USP8 = target: T5, USP8 (UniProt P40818)
T5 sequence (whole entry): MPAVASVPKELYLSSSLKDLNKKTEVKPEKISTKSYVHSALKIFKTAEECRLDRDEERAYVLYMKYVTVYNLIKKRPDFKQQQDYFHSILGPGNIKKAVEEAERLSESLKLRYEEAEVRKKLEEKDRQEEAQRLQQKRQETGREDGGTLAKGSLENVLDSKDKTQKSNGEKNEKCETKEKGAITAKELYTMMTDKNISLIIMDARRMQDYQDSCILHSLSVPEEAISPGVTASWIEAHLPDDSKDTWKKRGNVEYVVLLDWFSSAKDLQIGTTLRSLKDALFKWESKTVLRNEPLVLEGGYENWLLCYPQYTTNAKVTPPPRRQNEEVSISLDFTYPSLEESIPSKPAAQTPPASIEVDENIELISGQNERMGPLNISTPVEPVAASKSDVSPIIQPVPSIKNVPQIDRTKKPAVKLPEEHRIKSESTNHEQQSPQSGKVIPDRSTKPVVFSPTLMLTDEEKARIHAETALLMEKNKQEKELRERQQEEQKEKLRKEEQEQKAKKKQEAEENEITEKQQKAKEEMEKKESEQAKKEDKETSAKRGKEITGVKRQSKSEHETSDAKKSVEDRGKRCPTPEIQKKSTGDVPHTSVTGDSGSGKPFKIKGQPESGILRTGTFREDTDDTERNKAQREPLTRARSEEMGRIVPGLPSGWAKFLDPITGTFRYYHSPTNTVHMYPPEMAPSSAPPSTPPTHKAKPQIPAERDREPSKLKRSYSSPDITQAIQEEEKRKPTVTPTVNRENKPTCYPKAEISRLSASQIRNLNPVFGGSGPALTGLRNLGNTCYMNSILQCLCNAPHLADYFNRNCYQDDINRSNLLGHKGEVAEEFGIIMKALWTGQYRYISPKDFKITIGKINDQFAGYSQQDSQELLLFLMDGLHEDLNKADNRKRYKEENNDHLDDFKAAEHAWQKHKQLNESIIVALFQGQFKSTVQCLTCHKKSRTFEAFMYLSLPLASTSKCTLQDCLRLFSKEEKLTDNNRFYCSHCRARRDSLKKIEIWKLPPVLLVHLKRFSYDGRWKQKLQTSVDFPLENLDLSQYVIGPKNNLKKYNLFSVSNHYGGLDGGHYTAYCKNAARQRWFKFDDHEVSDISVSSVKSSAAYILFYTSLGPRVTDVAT
Outline: as §1

USP9X = USP9X (UniProt Q93008)
Outline: as §1

UniProt O00487 = target: UniProt O00487
Sequence of UniProt O00487 (O00487 whole entry): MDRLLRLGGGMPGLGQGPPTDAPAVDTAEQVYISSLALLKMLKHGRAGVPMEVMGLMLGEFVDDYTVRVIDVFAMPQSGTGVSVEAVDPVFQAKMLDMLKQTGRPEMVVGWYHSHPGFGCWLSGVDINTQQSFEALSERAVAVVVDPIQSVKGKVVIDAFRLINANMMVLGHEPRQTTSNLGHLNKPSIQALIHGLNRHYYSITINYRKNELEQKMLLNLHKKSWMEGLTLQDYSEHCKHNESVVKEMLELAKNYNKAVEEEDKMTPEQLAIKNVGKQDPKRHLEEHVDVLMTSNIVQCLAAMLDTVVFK
Outline: as §1

Measured: log2 ratio of Biotin-Ahx-Ub-VS probe labelling

O=C(CCl)N1CCC(c2nc3ccccc3o2)CC1
inactive: USP42 -0.0372 | USP46 -0.0557 | USP47 -0.397 | USP48 -0.598 | USP5 0.186 | USP54 0.726 | USP7 -0.746 | USP8 -0.0637 | USP9X -0.351 | UniProt O00487 -0.154

O=C(CCl)NCc1cccc(F)c1
inactive: USP42 -0.105 | USP46 0.151 | USP47 -0.193 | USP48 -0.0573 | USP5 0.1 | USP54 0.396 | USP7 -0.069 | USP8 -0.0486 | USP9X 0.0745 | UniProt O00487 -0.0795

O=C(CCl)N1CCc2[nH]c3ccccc3c2C1
inactive: USP42 0.132 | USP46 -0.655 | USP47 -0.863 | USP48 -0.532 | USP5 -0.461 | USP54 -0.00488 | USP7 -0.511 | USP8 -0.774 | USP9X -0.846 | UniProt O00487 -0.243
